TIM10 inh: growth inhibitors of TIM10 yeast strain. S. cerevisiae TIM10 strain growth, BacTiter-Glo luminescence, 24 h. inhibition, % at 10 µM. actives 1.4% (n = 330,000). AID 463195;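 active = inhibition of 40% or more at the single tested concentration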;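 also: wild-type TIM10 isogenic control strain grown at permissive 25 °C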
PfHsp90 yeast 2: inhibits growth of yeast expressing Plasmodium falciparum Hsp90; inhibition, % at 9.4 µM; S. cerevisiae expressing PfHsp90, BacTiter-Glo ATP, 48 h; yeast lacking PDR1 and PDR3 efflux regulators; actives 0.32% (n = 310,000);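 active = every replicate shows inhibition above about 80%, whatever the replicate mean, limit read from the data; inconclusive = mean inhibition reaches the set limit but some replicate falls short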;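 also: 0% = DMSO neutral controls and 100% = 20 µM radicicol positive controls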
Beta2AR agonist: human beta-2 adrenergic receptor agonism by FAP; actives 0.43% (n = 340,000); response, % (concentration not given with the values); P07550; Am2.2-beta2AR cells, FAP receptor internalization, flow cytometry; AID 504454;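 active = response above a set limit, near 3 SD of response in nonfluorescent compounds, cut at about 42% in these data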
Target sequence (P07550 whole entry, looked up): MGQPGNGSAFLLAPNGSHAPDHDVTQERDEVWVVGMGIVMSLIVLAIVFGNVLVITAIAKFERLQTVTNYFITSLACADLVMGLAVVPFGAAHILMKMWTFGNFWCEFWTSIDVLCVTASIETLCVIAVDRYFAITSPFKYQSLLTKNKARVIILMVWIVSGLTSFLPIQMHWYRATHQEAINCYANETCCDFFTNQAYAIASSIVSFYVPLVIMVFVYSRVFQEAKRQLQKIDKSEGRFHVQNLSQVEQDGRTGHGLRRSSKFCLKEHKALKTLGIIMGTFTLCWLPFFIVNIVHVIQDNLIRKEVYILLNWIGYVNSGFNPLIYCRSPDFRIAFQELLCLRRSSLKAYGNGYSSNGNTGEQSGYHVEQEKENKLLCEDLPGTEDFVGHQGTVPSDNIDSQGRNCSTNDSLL
tim23-1 inh: growth inhibitors of tim23-1 mutant yeast. S. cerevisiae tim23-1 growth, BacTiter-Glo luminescence, 24 h. inhibition, % at 20 µM. actives 1.3% (n = 330,000). AID 463212;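 active = growth inhibition of the mutant yeast at or above 50%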;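 also: temperature-sensitive mutant grown at 25 °C; plate controls were DMSO-treated mutant yeast for no effect and medium wells lacking yeast for full effect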
tim10-1 inh: growth inhibitors of tim10-1 mutant yeast; AID 463190; inhibition, % at 20 µM; actives 2.2% (n = 330,000); S. cerevisiae tim10-1 ts strain growth, BacTiter-Glo, 24 h;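 active = inhibition of at least 40%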;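 also: mutant grown at 25 °C; 0% = DMSO wells with yeast and 100% = wells holding no yeast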
* = called active by the depositor; i = inactive; ? = inconclusive; . = no result shown. The list is not random: actives were taken first. Their share in the collection is about 3.8%.

SMILES	TIM10 inh	PfHsp90 yeast 2	Beta2AR agonist	tim23-1 inh	tim10-1 inh
CCc1ccc(N2CC(C(=O)Nc3cccc(C(=O)NC4CC4)c3)CC2=O)cc1 (stereo not given)	2.6	-8.1	-10.2	1.4	14.7
COc1ccc(/C(N)=N/OC(=O)C2CCCCC2)cc1OC	16.1	-9.1	-10.9	22.3	37.0
CCCC(O)(c1ccc(CC)cc1)C(CN1CCOCC1)c1ccccc1 (stereo not given)	19.1	8.7	13.9	42.6	37.2
N#C/C(=C/c1ccc(N2CCCC2)c([N+](=O)[O-])c1)c1nc2ccccc2[nH]1	29.7	21.8	82.5*	32.3	16.1
Cc1ccc(C(C)C)c(OCC(=O)Nc2ccc(N3CCOCC3)cc2N2CCOCC2)c1	-0.1	.	11.2	-7.7	-2.4
CS(=O)(=O)c1ccccc1-c1nnc(NC(=O)Cc2ccccc2)o1	5.3	-12.2	5.7	-3.4	2.0
O=[N+]([O-])c1ccc(-c2csc(N3CCc4ccccc4C3)n2)cc1	19.5	11.8	-1.2	27.2	17.9
CCCOc1ccc(N2C(=O)CC(N3CCC(C(=O)OCC)CC3)C2=O)cc1 (stereo not given)	37.7	105.0*	-3.3	38.2	38.6
Cc1c(NC(=O)COC(=O)Cc2ccc(F)cc2)c(=O)n(-c2ccccc2)n1C	-0.2	4.1	-2.3	4.7	-10.1
CCCCN1C(=O)/C(=C/C=C2\Oc3ccccc3N2CC)SC1=S	.	99.4*	i	.	.
CC1=CC2C(C(O)CC3(C)C2CC(C)C32OCOC23COCO3)C2(C)C/C(=C\O)C(=O)C=C12 (stereo not given)	.	110.4*	27.4	.	.
Cn1c(=O)c([N+](=O)[O-])c(Cl)c2ccccc21	.	.	89.1*	.	.
O=C1C=C(c2ccccc2)C(c2ccccc2)C1 (stereo not given)	.	.	-5.8	.	.
COc1ccc(NS(=O)(=O)c2ccc(C(=O)N(C)Cc3cccs3)cc2)cc1	4.6	.	7.5	4.0	22.1
O=C(NCC1CCCO1)c1cc([N+](=O)[O-])ccc1N1CCC(Cc2ccccc2)CC1 (stereo not given)	8.7	97.5*	21.0	14.7	-11.2
O=C(Nc1ccc(Oc2c(F)c(F)c(F)c(F)c2F)cc1)OC1CCN2Cc3ccccc3N=C12 (stereo not given)	16.0	7.0	101.7*	17.9	29.1
CCC(=O)Nc1ccc2c(c1)C(=O)N(C)C2=O	0.5	15.4	-17.8	5.7	4.1
O=S(=O)(NCC(c1ccco1)N1CCCCC1)c1ccccc1C(F)(F)F (stereo not given)	8.0	4.9	2.1	18.5	30.4
Cc1cccc(C)c1NC(=O)COC(=O)c1ccc([N+](=O)[O-])o1	-105.8	87.5*	2.5	-48.8	-97.1
CC(=NNC(=S)N1CCN(C2CCCCCC2)CC1)c1ccccn1	.	103.3*	9.6	.	.
O=C(Cc1csc(N2CCOCC2)n1)N/N=C/c1ccc(O)c(O)c1O	.	.	46.0*	.	.
CCc1sc(C(=O)Nc2nc(-c3ccccn3)cs2)cc1C	12.3	106.8*	9.4	25.4	10.0
CCOP(=O)(Nc1ccc2oc(=O)c3ccccc3c2c1)OCC	3.0	-18.7	-4.2	11.9	8.9
CC1(c2nnc(Cc3ccccc3)o2)CC(c2ccccc2[N+](=O)[O-])=NO1 (stereo not given)	-13.0	108.4*	3.8	8.6	0.0
Cc1ccc2cc(CCNS(=O)(=O)c3ccc(F)cc3)c(=O)[nH]c2c1C	-5.8	-2.9	43.1*	8.4	6.3
SMILES	TIM10 inh	PfHsp90 yeast 2	Beta2AR agonist	tim23-1 inh	tim10-1 inh
COC(=O)C(C)Oc1ccc(-c2nccc(-c3ccc(F)cc3)n2)cc1 (stereo not given)	21.3	-24.4	12.3	18.6	19.5
Cc1nnc(SCc2nc3ccccc3[nH]2)s1	-2.2	1.1	-3.0	-7.9	-5.8
COc1ccc(OCC(=O)Nc2cc(-c3nn4c(C)nnc4s3)ccc2C)cc1	-6.4	-6.7	69.8*	-1.1	4.9
CCc1ccc(-c2nc(CS(=O)CC(=O)NCCCN3CCC(C)CC3)c(C)o2)cc1 (stereo not given)	-2.2	-15.7	10.2	12.2	17.7
COc1cccc(C(C#N)NCCCNC(C#N)c2cccc(OC)c2OC)c1OC (stereo not given)	.	-7.5	-2.9	.	.
CC1(C)Cc2nc3sc4c(=O)n(Cc5ccccc5)cnc4c3cc2CS1	19.9	2.5	16.3	23.2	25.8
O=C(Nc1nc(-c2ccccn2)cs1)c1ncc(Cl)c(Cl)c1Cl	-13.2	109.9*	0.2	-33.5	30.3
O=C1C=CC(=O)N1Cc1ccccc1	13.3	109.7*	22.5	19.5	37.2
O=C(c1ccccc1)N1CCOC(O)(c2ccccc2)C1c1ccccc1 (stereo not given)	.	.	11.3	.	.
O=c1[nH]c(-c2ccccn2)nc(C(F)(F)F)c1Br	33.6	90.1*	1.1	-12.3	16.0
CCN1CCN(Cc2ccc(NC(=O)c3ccc(C)c(NC(=O)C(=O)c4c[nH]c5ccccc45)c3)cc2C(F)(F)F)CC1	-4.9	4.9	49.5*	19.9	19.8
Cc1nc2ccc(Br)cc2c(-c2ccccc2)c1C(=O)O	-0.6	-1.4	-1.5	-0.1	-3.5
CC(=NNC(=S)N1CC2CCC(CC2)C1)c1cnccn1	.	145.0*	-11.4	.	.
O=C(c1ccc2c(=O)n(C3CCCC3)c(=S)[nH]c2c1)N1CCc2ccccc21	25.1	109.0*	-6.3	20.7	8.3
CC(C)(C)OC(=O)N1CCCC(C(=O)Nc2ccc(C(=O)NCc3ccccc3)cc2)C1 (stereo not given)	.	-2.3	-2.7	.	.
O=C(N/N=C/c1ccsc1)c1c[nH]c2ccccc12	8.9	-20.1	-2.6	-0.3	-24.7
CCOc1cccc(C(=O)Nc2ccc3c(c2)OCCO3)c1	-7.4	11.0	5.1	-1.3	-12.4
CCOc1ccccc1N1CCN(C(=O)c2ccncc2)CC1	-14.1	-18.6	6.0	5.3	14.2
C[C@@]12C(=O)OC(=O)[C@]1(C)C1CCC2O1	-31.0	-27.4	80.6*	3.7	-7.4
COc1cccc(/C=N/Nc2ncnc3c2[nH]c2ccc(C)cc23)c1OC	24.9	-18.4	52.2*	31.5	17.6
C#CCOCCOCCOCCNc1nc(N2CCN(C(=O)[C@H](Cc3cc4ccccc4[nH]3)n3cc([C@@H](N)Cc4ccc(O)cc4)nn3)CC2)nc(N2CCN(C(=O)[C@H](Cc3cc4ccccc4[nH]3)n3cc([C@@H](N)CC(C)C)nn3)CC2)n1	.	4.0	73.0*	.	.
CN(C)/C=N/C(=S)Nc1ccccc1F	8.2	-9.0	51.1*	-2.2	-1.7
COc1ccc(NC(=O)COC(=O)CCC(=O)c2cccs2)cc1OC	-0.1	15.2	-2.1	-1.1	6.1
CCN(CC)Cc1cc(Nc2c3ccccc3nc3c4ccccc4n(C)c23)cc(CN(CC)CC)c1O	.	6.2	-12.6	.	.
Cc1ccc(S(=O)(=O)Nc2ccc3ccccc3c2[N+](=O)[O-])cc1	.	115.4*	3.5	.	.
CCOC(=O)COc1ccc2ccccc2c1/C=C/[N+](=O)[O-]	.	104.5*	43.8*	.	.

Bioassay records (PubChem)
